Reference: the supplement of paper PMC3724861
This excerpt belongs to a sample that is enriched for hits. The hit rate among all sequences tested is not known here. Values without a mark were called inactive.

What follows are sequences tested on T1, Caupolican (Caup) homeodomain DNA-binding domain (assay: PBM E-score (8-mer, recovered from the published 9-mer minima) (E-score (dimensionless, -0.5 to 0.5)); Drosophila protein; higher = stronger relative binding preference, active = 0.31 or more).
T1 sequence: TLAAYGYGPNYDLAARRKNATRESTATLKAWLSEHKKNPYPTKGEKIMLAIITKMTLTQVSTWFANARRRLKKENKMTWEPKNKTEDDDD
How it was run: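 Caup's homeodomain DNA-binding domain (residues 214-303) was made by in vitro transcription and translation and applied at 100 nM to custom-designed protein binding microarrays. Each value is an enrichment score that gives relative binding preference for a short DNA word, with higher meaning stronger. The 8-mer values were recovered from published 9-mer scores, each of which was the minimum of its two constituent 8-mer scores. A cutoff of 0.31 marks candidate sites.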

Row | Sequence | PBM E-score
1 | CTCGTGTC | 0.26
2 | AACAAGCG | 0.237
3 | ACATGGAT | 0.374 (active)
4 | AATCACTG | 0.0918
5 | TCAGTGAA | -0.0554
6 | GCGGTGCC | -0.251
7 | AAATGCAT | 0.0673
8 | ACCATGTA | ≥ 0.422 (active)
9 | CCGTGTAC | 0.411 (active)
10 | ACCTTGTA | 0.412 (active)
11 | CAGTAGTA | 0.175
12 | ACTGTGAT | 0.066
13 | CGCGATCC | -0.0878
14 | AAAGAGTA | 0.0035
15 | ATAGCTTC | -0.0833
16 | CTTGTTCA | 0.33 (active)
17 | GCCTTGAA | -0.119
18 | CAAACACC | 0.126
19 | ATATGATG | 0.183
20 | ATGTAGTG | 0.27
21 | GCGTACAC | 0.217
22 | AGGTCAAA | -0.0266
23 | GCTGTTAA | 0.0966
24 | ATGTCGAC | 0.326 (active)
25 | ACAACAGC | 0.214
26 | AACACATG | 0.313 (active)

Row | Sequence | PBM E-score
27 | AGAGGTAC | 0.0429
28 | ACGGATCG | 0.00507
29 | GATTACAC | 0.318 (active)
30 | CTCCGTGA | -0.0581
31 | AGGCCCCC | -0.398
32 | ATCATGCC | 0.0227
33 | CGTGTAAA | 0.377 (active)
34 | ATAACTTG | 0.197
35 | TTGTAAAA | 0.275
36 | GAGCACAC | 0.00424
37 | GTGTACCA | 0.308
38 | CTCTGTTA | 0.107
39 | GAGCATGA | 0.0786
40 | CAAGTAGG | -0.00819
41 | CTAGGGCC | -0.235
42 | GCATGCTA | 0.0372
43 | ATAAACAG | 0.147
44 | CACTGGAG | -0.159
45 | CCTGGCTA | -0.0965
46 | CTAACGGA | -0.0298
47 | GGATTAGA | -0.0283
48 | GATGTCAA | 0.332 (active)
49 | ACTGCGAA | -0.0547
50 | ACATACAG | 0.247
51 | AACATCTA | 0.252
52 | TAGTGTAA | 0.207

Row | Sequence | PBM E-score
53 | TACATAGA | 0.278
54 | AACAAACT | 0.23
55 | TGAACACA | 0.309
56 | ATACATAC | 0.332 (active)
57 | CCCATGCA | -0.119
58 | AACATATG | ≥ 0.356 (active)
59 | AAGGTCTC | -0.0943
60 | CGCAGAAC | -0.0278
61 | CATGTTCC | 0.409 (active)
62 | ACACCGTC | 0.0118
63 | CACATGGG | -0.0556
64 | AGTGGTGG | -0.0979
65 | AAACAATG | 0.256
66 | CATGTTTA | 0.399 (active)
67 | AGTACACT | 0.181
68 | GACAGCAC | 0.0877
69 | GATGTATA | 0.295
70 | GACATGAA | 0.318 (active)
71 | CGTAACAA | 0.243
72 | CTCGTGTA | 0.27
73 | GACACGAC | 0.347 (active)
74 | ATTACAGA | 0.208
75 | CAAACACA | 0.265
76 | ATAAACAC | 0.251
77 | GCAAGAAC | 0.00872
78 | GCACATGC | -0.0345

Row | Sequence | PBM E-score
79 | GACATATA | 0.305
80 | CTCTAAAG | -0.0918
81 | AGTGAAAC | 0.108
82 | CTCGGACA | 0.086
83 | GGCATGCA | 0.0214
84 | GAATACAC | 0.25
85 | GATGTTCC | 0.281
86 | GAAAGGTA | 0.0535
87 | ACATACAA | 0.386 (active)
88 | CCGCGGCA | -0.192
89 | GTACAAAA | 0.323 (active)
90 | ATGTCGTC | 0.28
91 | CCACATGC | 0.0879
92 | AGGGTTGG | -0.0294
93 | ATCTAGTG | 0.0489
94 | AGCCCTTC | -0.22
95 | TCATGCCA | 0.0318
96 | TCATGTAA | 0.427 (active)
97 | CCCGATCC | -0.127
98 | ACCATGAC | 0.0507
99 | CCAGGTCG | -0.0728
100 | AATTACGT | 0.122
101 | CCCATAGG | -0.163
102 | AGATGATG | 0.0748
103 | TTATCAAA | 0.109
104 | ACTGTAAG | 0.147

Row | Sequence | PBM E-score
105 | ACTACATC | 0.33 (active)
106 | AACACGAG | 0.266
107 | CACATATG | 0.15
108 | ACCAGGGC | -0.112
109 | ATTGTAAC | 0.308
110 | CGTAAATC | -0.00723
111 | CAACATGC | 0.317 (active)
112 | GCCTCACC | -0.232
113 | AAAATGTT | 0.249
114 | ACCCATCC | -0.0713
115 | CGTAGGTC | -0.0431
116 | ATCGCACC | -0.0473
117 | CTATTACA | 0.346 (active)
118 | CTTGGATC | 0.0244
119 | CTTGTCTA | 0.281
120 | AAGCGCGA | -0.033
121 | CCGGCTCA | -0.123
122 | CAGAGCGG | -0.155
123 | CCATGGAC | -0.0492
124 | GGACATGA | 0.304
125 | GATCAGGC | -0.0491
126 | ATGTTAGG | 0.219
127 | GACAAGGC | 0.205
128 | TACATGCA | 0.371 (active)
129 | AAGTGTAT | 0.144
130 | GTATAAAA | 0.116

Row | Sequence | PBM E-score
131 | ACAGGAGT | 0.0982
132 | ACGTCGAG | -0.0187
133 | AACAACAT | 0.409 (active)
134 | GCACATCA | 0.0977
135 | GATCGGAA | 0.052
136 | ACGTGTTG | 0.347 (active)
137 | GGACATAA | 0.211
138 | ATTACACC | 0.259
139 | AGCAGTCG | -0.15
140 | ACGTGTAC | 0.367 (active)
141 | CCTTGTGC | 0.0734
142 | GATCTGGC | -0.0642
143 | TGCACGCA | -0.0359
144 | TTCACGAA | 0.0673
145 | ACTACAAA | 0.256
146 | CACAAGTA | 0.205
147 | ATTTTCCC | -0.00887
148 | AGATACAG | 0.109
149 | CCCTTACA | 0.152
150 | ATTGTACA | 0.417 (active)
151 | TGATTGCA | 0.139
152 | GCTGTAAA | 0.128
153 | ACCTGTCT | 0.144
154 | CTTACATC | 0.296
155 | CTCTGAAG | -0.17
156 | CTGTGTTA | 0.259

Row | Sequence | PBM E-score
157 | GACGCGTC | -0.0916
158 | CTATGTTA | 0.294
159 | CTTGGTCA | -0.0643
160 | CCCATGGA | 0.021
161 | ACATATTC | 0.329 (active)
162 | AATGTATA | 0.271
163 | CAGCTACG | -0.101
164 | TAAGTACA | 0.332 (active)
165 | TGAGGCAA | -0.0847
166 | CCCCTTCG | -0.25
167 | ATGTATAC | 0.356 (active)
168 | CATGTACC | 0.416 (active)
169 | TGTTACAA | 0.42 (active)
170 | ACATGATC | 0.357 (active)
171 | GCTGTACC | 0.0813
172 | AACAATGG | 0.198
173 | CCGCGTCA | -0.126
174 | GTCTACAA | 0.185
175 | CTATTACC | 0.0284
176 | GCGACCGC | -0.261
177 | CTGATTAA | 0.162
178 | AGCGCAAG | -0.181
179 | AGCGTGTC | 0.231
180 | ACATAATA | 0.323 (active)
181 | CAAGAACA | 0.187
182 | CATTACAA | 0.288

Row | Sequence | PBM E-score
183 | AAATGTCC | 0.126
184 | AGAACCCT | -0.163
185 | TTGTACAA | ≥ 0.44 (active)
186 | CCTGTCAC | 0.144
187 | CGAACCAC | -0.0921
188 | ACGTCAAT | -0.00307
189 | CATATCTC | 0.0782
190 | AGTGGCCG | -0.226
191 | AGACCCAA | -0.131
192 | AATACATG | 0.424 (active)
193 | AAGGTGGA | -0.0864
194 | TAACAAGA | 0.298
195 | AGTCACAG | 0.0714
196 | CGACATGC | 0.386 (active)
197 | CTTGTTTA | 0.254
198 | GCCATGTA | 0.346 (active)
199 | CATTGACA | 0.217
200 | CTCAGCGA | -0.115
201 | CTATTGAA | 0.0499
202 | ACGTGTTA | 0.33 (active)
203 | AGATGTAC | 0.299
204 | AATTACCA | 0.184
205 | GACCTCAA | 0.0301
206 | ACATGAAG | 0.293
207 | CCTACCGA | -0.0361
208 | ACGTAATG | 0.16

Row | Sequence | PBM E-score
209 | AGAAGAGG | -0.176
210 | CATAGTGA | 0.155
211 | AATACATA | 0.362 (active)
212 | CCGGGTGC | -0.287
213 | AGTACAGA | 0.138
214 | ATGTGTTC | 0.266
215 | ACATATTG | 0.26
216 | CTTAATCA | 0.013
217 | ACCTACCT | -0.066
218 | CGCTAATC | -0.0282
219 | AAATTACA | 0.329 (active)
220 | ATTTTACA | 0.305
221 | AGCTTGTA | 0.368 (active)
222 | ATGCCGGC | -0.134
223 | GTTAAACA | 0.339 (active)
224 | GATGTACA | 0.404 (active)
225 | GGGATTCA | -0.0518
226 | AGTTACCA | 0.113
227 | AGATACGC | -0.121
228 | GAGTGTAC | 0.121
229 | AGCCCTCA | -0.12
